High-throughput results from PubChem.
HDAC3 inhib – inhibitors of human histone deacetylase 3; recombinant HDAC3, fluorogenic peptide/trypsin coupled, fluorescence; inhibition, % at 8.3 µM; hit rate 0.15% among 320,000; AID 2718; in the data active = inhibition above about 26%, passing the limit was not always enough; inconclusive = no clear call, values can overlap the other calls
N-glyco inh – blocks N-linked glycosylation in D54 reporter cells. D54 ERlucT glycosylation luciferase reporter, 24 h; percent of 100 nM tunicamycin response. reporter increase, % at 12.5 µM. hit rate 0.23% among 360,000. AID 588692;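 active = mean luciferase reporter signal, scaled so untreated is 0 and the glycosylation-blocking control 100, at or above a set limit in every replicate; inconclusive = mean reaches the limit but not every replicate does; inactive = mean below the limit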;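 note: luciferase carries N-glycosylation sites so blocking glycosylation raises the light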
Casp6 inh – caspase-6 (human) enzyme inhibition | hit rate 0.53% among 350,000 | P55212 | inhibition, % at 12.5 µM | purified caspase-6, Z-VEID-R110 cleavage fluorescence;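 active = mean inhibition across replicates at least about 35%, with every replicate also reaching that limit, limit read from the data; inconclusive = only one of the two criteria met; inactive = neither criterion met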
C-LANA FP – inhibitors of KSHV LANA C-terminal domain DNA binding. MBP-C-LANA/FAM-LBS DNA binding, fluorescence polarization. inhibition, % at 9 µM. hit rate 0.078% among 340,000;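 active = highest replicate inhibition at or above 60% at 9 µM, even if other replicates fall short; inactive = all replicates below 60% inhibition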
Keap1 Nrf2 FP – disrupts human Keap1 binding to Nrf2 peptide. Q14145. Keap1 Kelch-Nrf2 peptide fluorescence polarization, 1536-well. inhibition, % at 9.4 µM. hit rate 0.15% among 340,000. AID 504523; in the data active = inhibition above about 12%; inconclusive = no clear call, values can overlap the other calls; inactive = below about 7.3%;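 note: human Keap1 Kelch domain with fluorescein labeled Nrf2 9mer peptide probe; higher means more block of Keap1 binding to Nrf2 peptide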
Target sequence (Q14145 whole entry, looked up, the tested form may be a part): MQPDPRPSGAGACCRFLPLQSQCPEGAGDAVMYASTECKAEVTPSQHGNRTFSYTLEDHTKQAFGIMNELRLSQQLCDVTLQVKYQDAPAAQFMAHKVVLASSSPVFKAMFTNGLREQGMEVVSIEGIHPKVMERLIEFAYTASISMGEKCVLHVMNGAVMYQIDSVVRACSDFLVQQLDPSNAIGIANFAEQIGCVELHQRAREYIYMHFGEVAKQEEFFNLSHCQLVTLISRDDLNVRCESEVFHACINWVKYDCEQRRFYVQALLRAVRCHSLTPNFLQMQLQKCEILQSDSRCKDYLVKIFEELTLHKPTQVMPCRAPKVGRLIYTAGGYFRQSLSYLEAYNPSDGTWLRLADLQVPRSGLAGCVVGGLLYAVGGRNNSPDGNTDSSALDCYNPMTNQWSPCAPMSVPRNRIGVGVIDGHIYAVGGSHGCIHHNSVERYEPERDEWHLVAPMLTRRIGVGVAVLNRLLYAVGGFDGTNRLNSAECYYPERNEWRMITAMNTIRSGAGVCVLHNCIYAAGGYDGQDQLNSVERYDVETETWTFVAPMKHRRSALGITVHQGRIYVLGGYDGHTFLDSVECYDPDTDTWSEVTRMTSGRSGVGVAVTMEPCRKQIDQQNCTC
NSD2 inh – blocks human histone methyltransferase NSD2; O96028; NSD2 peptide methylation, AlphaScreen, 120 min; inhibition, % at 12.5 µM; hit rate 0.54% among 310,000; in the data active = inhibition above about 50%
Keap1 Kelch bind – Keap1 (human) Kelch domain binding; max delta Tm, degrees C; Keap1 Kelch thermal shift, delta Tm; stronger effect = higher value; shares compounds with Keap1 Nrf2 FP; hit rate 8% among 400; in the data active = max delta Tm above about 0.48 degrees C
Dye-only ctr – shifts Sypro Orange melt without protein, a false positive; AID 651858; Sypro Orange dye-only thermal melt, no protein, delta Tm; top dose 26 µM; shares compounds with Keap1 Nrf2 FP; 140 tested, under 10 active; delta Tm, degrees C (test concentration not listed);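 active = at highest dose tested, delta Tm positive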
Numbers stand for hits. A selection: hits, their analogues and other compounds. The true share with any hit is near 1.1%.

C=CCn1cccc(C(=O)Nc2ccc(OC)c(Cl)c2)c1=O was read as HDAC3 inhib inactive, N-glyco inh inactive, C-LANA FP inactive, Keap1 Nrf2 FP 48, NSD2 inh inactive and Keap1 Kelch bind inactive.
For O=C1c2ccccc2-c2onc3ccc(N4CCCC4)c1c23 the results were N-glyco inh inactive, Casp6 inh inactive, C-LANA FP inactive, Keap1 Nrf2 FP 16, NSD2 inh inactive and Keap1 Kelch bind inactive.
For O=C(C[C@H]1CC[C@@H]2[C@H](COC[C@@H](O)CN2C(=O)c2cnccn2)O1)NCc1ccccc1 the results were Casp6 inh inactive.
Screening O=C(Nc1sc2c(c1C(=O)O)CCCC2)C(=O)N1CCOCC1 returned HDAC3 inhib inactive, N-glyco inh inactive, Casp6 inh inactive, C-LANA FP inactive, Keap1 Nrf2 FP inactive and NSD2 inh inactive.
`CC1OC2(C)OC(=N)C1(C#N)C(C#N)(C#N)C2c1ccccc1` (stereo unspecified) gave HDAC3 inhib inactive, N-glyco inh inactive, Casp6 inh inactive, C-LANA FP inactive, Keap1 Nrf2 FP 23, NSD2 inh inactive, Keap1 Kelch bind inactive and Dye-only ctr inactive.
Screening Cc1ccccc1OCCC(=O)Nc1cc(S(=O)(=O)N2CCCCC2)ccc1N1CCN(C)CC1 returned N-glyco inh inactive, Casp6 inh inactive, C-LANA FP inactive, Keap1 Nrf2 FP 54, NSD2 inh inactive and Keap1 Kelch bind inactive.
For CCOC(=O)C1CCCN(C(=O)C2c3ccccc3Oc3ccccc32)C1 (stereo unspecified) the results were HDAC3 inhib inactive, N-glyco inh inactive, C-LANA FP 119, Keap1 Nrf2 FP 47, NSD2 inh inactive, Keap1 Kelch bind inactive and Dye-only ctr inactive.
Screening C[C@H](CO)N1C[C@H](C)[C@H](CN(C)Cc2ccc3c(c2)OCO3)Oc2ccc(NC(=O)NC3CCCCC3)cc2C1=O returned Casp6 inh inactive.
Cc1cccc(Sc2c([N+](=O)[O-])ncn2C)c1 was read as HDAC3 inhib inactive, N-glyco inh inactive, C-LANA FP inactive, Keap1 Nrf2 FP inactive and NSD2 inh inactive.
Screening CN(C)c1cccc(C(=O)n2cc(C(=O)c3cc(F)ccc3O)cn2)c1 returned HDAC3 inhib inactive, N-glyco inh inactive, C-LANA FP inactive, Keap1 Nrf2 FP inactive and NSD2 inh inactive.
Screening COc1ccc2nc3ccccc3nc2c1NC(=O)c1ccccc1Cl returned HDAC3 inhib inactive, N-glyco inh inactive, Casp6 inh inactive, C-LANA FP inactive, Keap1 Nrf2 FP 16, NSD2 inh inactive and Keap1 Kelch bind inactive.
Screening CN(N=Nc1ccc([N+](=O)[O-])cc1)c1ccccc1 returned HDAC3 inhib inactive, N-glyco inh inactive, Casp6 inh inactive, C-LANA FP 101, Keap1 Nrf2 FP 113, NSD2 inh inactive and Keap1 Kelch bind inactive.
Screening COC(=O)c1ccc(CSc2nc3ccc(Cl)cc3[nH]2)o1 returned HDAC3 inhib inactive, N-glyco inh inactive, C-LANA FP inactive, Keap1 Nrf2 FP inactive and NSD2 inh inactive.
`COc1cc(/C=C/CN2CCN(CCC(C)C)C(CCO)C2)ccc1O` (stereo unspecified) gave HDAC3 inhib inactive, N-glyco inh inactive, Casp6 inh inactive, C-LANA FP inactive, Keap1 Nrf2 FP 18, NSD2 inh inactive and Keap1 Kelch bind inactive.
`CC(=O)Nc1ccc2c(c1)N(C(=O)CN(C)C)c1ccccc1CC2` gave HDAC3 inhib inactive, N-glyco inh inactive, C-LANA FP inactive, Keap1 Nrf2 FP 123, NSD2 inh inactive and Keap1 Kelch bind inactive.
For CC(C)C#Cc1ccc([C@H]2[C@H]3CN(C(=O)c4ccc5c(c4)OCO5)CCCCN3[C@H]2CO)cc1 the results were Casp6 inh inactive.
O=C1c2cccc3c(N4CCCCC4)ccc(c23)C(=O)N1c1ccccc1O was read as HDAC3 inhib inactive, N-glyco inh inactive, Casp6 inh inactive, C-LANA FP inactive, Keap1 Nrf2 FP 16, NSD2 inh inactive and Keap1 Kelch bind inactive.
Fc1ccc(C2=CC(c3ccco3)n3ncnc3N2)cc1 (stereo unspecified) was read as HDAC3 inhib inactive, N-glyco inh inactive, C-LANA FP inactive, Keap1 Nrf2 FP 19, NSD2 inh inactive and Keap1 Kelch bind inactive.
`CCCCC1OC2(C)OC(=N)C1(C#N)C(C#N)(C#N)C2c1ccccc1` (stereo unspecified) gave HDAC3 inhib inactive, N-glyco inh inactive, Casp6 inh inactive, C-LANA FP inactive, Keap1 Nrf2 FP 30, NSD2 inh inactive and Keap1 Kelch bind inactive.
For Cn1c(=O)c2c(nc(CN3CCc4ccccc4C3)n2CCCO)n(C)c1=O the results were HDAC3 inhib inactive, N-glyco inh inactive, Casp6 inh inactive, C-LANA FP inactive, Keap1 Nrf2 FP inactive and NSD2 inh inactive.
`O=c1ccc2cc3c4c(c2o1)CCCN4CCC3` gave HDAC3 inhib inactive, N-glyco inh inactive, Casp6 inh inactive, C-LANA FP inactive, Keap1 Nrf2 FP 38, NSD2 inh inactive and Keap1 Kelch bind inactive.
`O=C(CSc1ccccc1)Nc1ccc(-c2nc3ccccc3[nH]2)cc1` gave HDAC3 inhib inactive, N-glyco inh inactive, C-LANA FP inactive, Keap1 Nrf2 FP inactive and NSD2 inh inactive.
For CC(=O)Nc1cccc(NC(=O)c2cccc(-c3ccc(O)cc3)c2)c1 the results were HDAC3 inhib inactive, N-glyco inh inactive, Casp6 inh inactive, C-LANA FP inactive, Keap1 Nrf2 FP inactive and NSD2 inh inactive.
`CCc1cc[n+](-c2nc([O-])sc2C=O)cc1` gave HDAC3 inhib inactive, N-glyco inh inactive, C-LANA FP inactive, Keap1 Nrf2 FP 29, NSD2 inh inactive and Keap1 Kelch bind inactive.
For O=C(Nc1ccc2c(c1)OCO2)N[C@@H]1C=C[C@H](CC(=O)N2CCN(c3ccccc3)CC2)O[C@@H]1CO the results were Casp6 inh inactive.
`COc1ccc(NC(=O)c2cccc(-c3ccc(O)cc3)c2)cn1` gave HDAC3 inhib inactive, N-glyco inh inactive, Casp6 inh inactive, C-LANA FP inactive, Keap1 Nrf2 FP 13, NSD2 inh inactive and Keap1 Kelch bind inactive.
C[C@@H]1CN([C@@H](C)CO)C(=O)c2cc(C3=CCCC3)cnc2O[C@H]1CN(C)C(=O)CN(C)C was read as Casp6 inh inactive.
CS(=O)c1ccccc1O (stereo unspecified) was read as HDAC3 inhib inactive, N-glyco inh inactive, Casp6 inh inactive, C-LANA FP inactive, Keap1 Nrf2 FP inactive and NSD2 inh inactive.
`Cc1cccc(C)c1NC(=O)CSc1nnc(-c2ccco2)c(-c2ccco2)n1` gave HDAC3 inhib inactive, N-glyco inh inactive, C-LANA FP 105, Keap1 Nrf2 FP 46, Keap1 Kelch bind inactive and Dye-only ctr inactive.
COc1ccc(N=Nc2nc3ccc(Br)cc3n2C)cc1 was read as HDAC3 inhib inactive, N-glyco inh inactive, C-LANA FP 70, Keap1 Nrf2 FP 48, NSD2 inh inactive and Keap1 Kelch bind inactive.
